# Screen size: about 1,100 compounds; about 1,000 (91%) were called active. So high a share suggests a set chosen from earlier hits. These entries were drawn from the full list. A number with no mark means an inactive call.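 The calls were made as follows: active = inhibition above 3 SD of the buffer control wells (cut at about 41% in these data); inactive = the rest.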
# Test: reduced carbachol calcium response, RGS4-induced M3R cells, confirmation, RGS4 activator project, cell-based, HEK293 M3R/RGS4 inducible, calcium flux, duplicate (AID 602282);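 also: signal is the integrated peak-minus-minimum Fluo4 fluorescence over baseline ratio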
# Conditions: carbachol calcium flux Fluo4, at 10 µM, hits give high values
row,SMILES,inhibition
1,Cc1nn(C)cc1N1C(=O)c2cccc3c(N)ccc(c23)C1=O,97.5% (active)
2,Cc1oc2c(F)c(F)c(F)c(F)c2c1S(=O)(=O)Nc1cccc(C(F)(F)F)c1,92% (active)
3,COc1ccc(/C=C(\C#N)c2c[nH]c3ccccc23)cc1,85% (active)
4,CCc1c(C)sc(NC(=O)c2ccc(Br)o2)c1C(=O)OC,69.5% (active)
5,CCC1CCCCN1CCCNC(=O)c1cc2c(Cl)nc3ccccc3c2s1 (stereo not given),93.5% (active)
6,C#CC(CCN1CCCCC1)(OC)c1ccccc1 (stereo not given),93% (active)
7,Cc1ccc(C)c(N2CCN(C(=O)CCCn3c(=O)c4cccn4c4cccnc43)CC2)c1,85.5% (active)
8,OCCC1CN(Cc2ccc3nsnc3c2)CCN1C1CCCC1 (stereo not given),82.5% (active)
9,Cc1ccc(OS(=O)(=O)c2ccc(-c3csc(C)n3)s2)c(C)c1,82% (active)
10,CCc1ccccc1NC(=O)[C@@H]1CCC(=O)N1C1OC(=O)c2c1ccc(OC)c2OC (stereo not given in full),"0% [the number is a placeholder, only the call stands]"
11,CN(C)S(=O)(=O)N1CCC(Oc2cccc(C(=O)NCCCC3CCCC3)c2)CC1,78.5% (active)
12,Cc1ccc(N2C(=O)CC(Nc3cccc4ccccc34)C2=O)cc1 (stereo not given),"0% [the number is a placeholder, only the call stands]"
13,CC(C)C(c1nnnn1CCc1ccccc1)N1CCN(C(=O)c2ccco2)CC1 (stereo not given),87.5% (active)
14,CCCN(CCc1ccccc1)C1CCc2c(O)cccc2C1 (stereo not given),78% (active)
15,COc1ccc(CN(C)C(=O)c2cc(-c3ccc(C)cc3C)nc3ccccc23)c(OC)c1OC,90% (active)
16,O=C(c1cccs1)C1C(c2ccc(Br)cc2)NC(=S)NC1(O)C(F)(F)F (stereo not given),93.5% (active)
17,COc1ccc(CN2CCCC(C(=O)c3ccc(Cl)cc3)C2)cc1Cn1cncn1 (stereo not given),93% (active)
18,Cc1ccccc1C(OCCN(C)C)C1CCCCC1 (stereo not given),91% (active)
19,Oc1ccccc1N1CCN(c2ncnc3sc(-c4ccccc4)cc23)CC1,87.5% (active)
20,CN(C)c1ccc(/C=C2\NC(=S)N(Cc3ccccc3)C2=O)cc1,79.5% (active)
21,Cc1ccc(C)c(N2CCN(C(=O)CCCCCn3c(=S)[nH]c4ccc(N5CCOCC5)cc4c3=O)CC2)c1,92% (active)
22,COc1cccc(/C=N/Nc2cc(C)nc(-c3ccccc3O)n2)c1O,93.5% (active)
23,COc1ccc(-c2cc(C(=O)N(C)Cc3ccccc3)c3ccccc3n2)cc1,88.5% (active)
24,COc1ccc(C(=O)NC2CCCc3c2cnn3-c2cccc(C)c2C)c(OC)n1 (stereo not given),91% (active)
25,O=S(=O)(c1ccc(Br)cc1)n1ccc2ccccc21,80.5% (active)

row,SMILES,inhibition
1,CCOc1ccc(C(CC(=O)O)NC(=O)COc2ccccc2)cc1 (stereo not given),"0% [the number is a placeholder, only the call stands]"
2,COc1ccccc1C(CNC(=O)c1cccc(NS(=O)(=O)c2ccc(Br)cc2)c1)N(C)C (stereo not given),85% (active)
3,COc1cccc(-c2cc3nc4c(c(N5CCC6(CC5)OCCO6)n3n2)CCCC4)c1,56.5% (active)
4,Cc1ccc(OCCCCN2CCCCC2)c(Br)c1,"0% [the number is a placeholder, only the call stands]"
5,S=c1[nH]nc(-c2ccc(Cl)cc2)n1CC1CCCO1 (stereo not given),59% (active)
6,COC(=O)c1ccc(CN2CCC(CO)(Cc3ccc(OC)cc3)CC2)cc1,92% (active)
7,COc1cccc(CNC(=O)CCC2CCCN(Cc3ccc(OC(F)F)cc3)C2)c1 (stereo not given),74% (active)
8,N=c1c2c3c(sc2nc2n1CCCCC2)CCCC3,87% (active)
9,COc1ccc(C(=O)Nc2nc(-c3ccc(S(=O)(=O)N4CCOCC4)cc3)cs2)cc1,85.5% (active)
10,Cc1cccc(-c2nc3ccc(C(=O)NCCN4CCN(C)CC4)cc3nc2-c2cccc(C)c2)c1,93.5% (active)
11,CN1CCN(C(=O)N2c3ccccc3CCc3ccccc32)CC1,90.5% (active)
12,OC(CN=c1sc2ccccc2n1CC(O)COc1ccccc1)COc1ccccc1 (stereo not given),91.5% (active)
13,Cc1cc2oc3ccc(NCCC4CCCN4C)cc3c(=O)c2cc1C (stereo not given),91% (active)
14,O=C(CN1CCCCCC1)Nc1ccc(S(=O)(=O)N2CCCCC2)cc1,65% (active)
15,COc1cc(/C=C(\C#N)c2nc3ccccc3[nH]2)ccc1O,80.5% (active)
16,CCC1C=C(c2ccccc2)C=CN=C1N(CC)CC (stereo not given),84% (active)
17,Cc1ccc(SCC(=O)c2cc(C)c(OC(=S)N(C)C)c(C)c2)cc1,88.5% (active)
18,Cc1ccnc(SCCn2c(N(C)Cc3ccccc3)nc3c2c(=O)n(C)c(=O)n3C)n1,62% (active)
19,Cc1nc(N2CCN(c3ccccn3)CC2)c2c(C)c(C(=O)Nc3ccc(F)cc3)sc2n1,91% (active)
20,CCCCCC(O)(CCN1CCCCC1)c1ccccc1 (stereo not given),93% (active)
21,CCOC(=O)C1=C(NC(=S)NC(=O)c2ccccc2)c2ccccc2CC1(C)C,92% (active)
22,O=C(Cn1c(N2CCN(C/C=C/c3ccccc3)CC2)nc2ccccc21)c1ccccc1,91.5% (active)
23,CN(C)CCOc1ccc(Cl)cc1C(C)(C)C,81.5% (active)
24,Cc1cccc(-c2nc(Nc3ccc(O)cc3)c3ccccc3n2)c1,80% (active)
25,CCOC(=O)c1c(NC(=O)NC(C)(C)C)sc2c1CCN(C)C2,"0% [the number is a placeholder, only the call stands]"

# Source: PubChem BioAssay AID602282 (Johns Hopkins Ion Channel Center, 2012)
